Measurements from the supplement of paper PMC11732987, “Enantioselective OTUD7B fragment discovery through chemoproteomics screening and high-throughput optimisation” (Communications Chemistry, 2025).

Legend:
Assay in all cases: log2 ratio of Biotin-Ahx-Ub-VS probe labelling (fragment/DMSO); higher = less target engagement (more negative = stronger competition), active = hit call of the paper (q ≤ 0.05, log2 ratio ≤ -1)
Conditions in all cases: compound concentration: 200 uM; treatment time: 3 h
[1] = target: T1, ALG13 (UniProt Q9NP73)
T1 sequence (whole entry): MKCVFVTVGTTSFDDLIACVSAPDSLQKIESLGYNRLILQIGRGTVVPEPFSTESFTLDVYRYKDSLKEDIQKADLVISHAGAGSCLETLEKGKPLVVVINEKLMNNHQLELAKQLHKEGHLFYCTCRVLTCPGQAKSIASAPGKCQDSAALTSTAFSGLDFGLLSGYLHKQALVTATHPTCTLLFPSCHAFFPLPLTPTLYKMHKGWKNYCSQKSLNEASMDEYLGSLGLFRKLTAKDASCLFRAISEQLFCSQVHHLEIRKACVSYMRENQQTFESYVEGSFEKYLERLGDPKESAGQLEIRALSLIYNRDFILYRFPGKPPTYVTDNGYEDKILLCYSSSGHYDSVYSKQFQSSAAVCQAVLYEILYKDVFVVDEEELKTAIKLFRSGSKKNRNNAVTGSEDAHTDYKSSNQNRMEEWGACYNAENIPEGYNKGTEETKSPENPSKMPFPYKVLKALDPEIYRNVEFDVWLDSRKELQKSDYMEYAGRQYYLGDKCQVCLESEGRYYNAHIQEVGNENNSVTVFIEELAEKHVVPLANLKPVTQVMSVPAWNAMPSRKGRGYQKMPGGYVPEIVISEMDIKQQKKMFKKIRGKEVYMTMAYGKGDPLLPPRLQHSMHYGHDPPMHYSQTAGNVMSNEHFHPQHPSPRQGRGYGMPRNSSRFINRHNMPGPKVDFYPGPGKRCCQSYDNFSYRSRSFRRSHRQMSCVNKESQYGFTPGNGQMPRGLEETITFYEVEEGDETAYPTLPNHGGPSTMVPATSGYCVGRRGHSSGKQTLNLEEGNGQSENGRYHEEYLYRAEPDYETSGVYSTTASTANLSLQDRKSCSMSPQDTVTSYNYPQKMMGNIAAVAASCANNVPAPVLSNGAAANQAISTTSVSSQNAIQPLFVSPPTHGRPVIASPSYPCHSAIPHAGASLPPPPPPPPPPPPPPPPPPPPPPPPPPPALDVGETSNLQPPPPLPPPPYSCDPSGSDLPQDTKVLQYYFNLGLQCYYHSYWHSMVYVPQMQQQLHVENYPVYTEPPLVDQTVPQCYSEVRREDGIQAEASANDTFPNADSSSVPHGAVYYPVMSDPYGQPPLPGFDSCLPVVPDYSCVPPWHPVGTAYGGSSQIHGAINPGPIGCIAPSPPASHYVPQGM
Method in brief: (§1)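 HEK293T lysate (495 µg per sample, in Tris/CHAPS/IGEPAL buffer with protease inhibitors) was exposed in triplicate for 3 h to fragment at 200 µM or to vehicle, then to Biotin-Ahx-Ub-VS at 0.5 µM final for 1 h. Labelled DUBs were enriched on NeutrAvidin, digested with LysC and trypsin, and analysed by diaPASEF LC-MS/MS. Spectronaut label-free quantities were normalised to the global median, and values are average log2 ratios of fragment over vehicle from an unpaired t-test. Only proteins with ≥2 unique peptides were used.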

[2] = target: ATXN3 (UniProt P54252)
Sequence of ATXN3 (P54252 whole entry): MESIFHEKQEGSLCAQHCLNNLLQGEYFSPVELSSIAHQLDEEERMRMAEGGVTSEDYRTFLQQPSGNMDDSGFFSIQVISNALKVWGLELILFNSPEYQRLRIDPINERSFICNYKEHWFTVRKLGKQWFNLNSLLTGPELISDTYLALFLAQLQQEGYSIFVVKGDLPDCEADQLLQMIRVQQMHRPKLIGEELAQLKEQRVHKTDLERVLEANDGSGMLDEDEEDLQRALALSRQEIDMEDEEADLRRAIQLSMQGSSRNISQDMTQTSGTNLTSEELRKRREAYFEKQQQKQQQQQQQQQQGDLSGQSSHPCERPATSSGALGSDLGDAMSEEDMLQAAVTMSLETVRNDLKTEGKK
Method in brief: as §1

[3] = target: T2, BAP1 (UniProt Q92560)
T2 sequence (whole entry): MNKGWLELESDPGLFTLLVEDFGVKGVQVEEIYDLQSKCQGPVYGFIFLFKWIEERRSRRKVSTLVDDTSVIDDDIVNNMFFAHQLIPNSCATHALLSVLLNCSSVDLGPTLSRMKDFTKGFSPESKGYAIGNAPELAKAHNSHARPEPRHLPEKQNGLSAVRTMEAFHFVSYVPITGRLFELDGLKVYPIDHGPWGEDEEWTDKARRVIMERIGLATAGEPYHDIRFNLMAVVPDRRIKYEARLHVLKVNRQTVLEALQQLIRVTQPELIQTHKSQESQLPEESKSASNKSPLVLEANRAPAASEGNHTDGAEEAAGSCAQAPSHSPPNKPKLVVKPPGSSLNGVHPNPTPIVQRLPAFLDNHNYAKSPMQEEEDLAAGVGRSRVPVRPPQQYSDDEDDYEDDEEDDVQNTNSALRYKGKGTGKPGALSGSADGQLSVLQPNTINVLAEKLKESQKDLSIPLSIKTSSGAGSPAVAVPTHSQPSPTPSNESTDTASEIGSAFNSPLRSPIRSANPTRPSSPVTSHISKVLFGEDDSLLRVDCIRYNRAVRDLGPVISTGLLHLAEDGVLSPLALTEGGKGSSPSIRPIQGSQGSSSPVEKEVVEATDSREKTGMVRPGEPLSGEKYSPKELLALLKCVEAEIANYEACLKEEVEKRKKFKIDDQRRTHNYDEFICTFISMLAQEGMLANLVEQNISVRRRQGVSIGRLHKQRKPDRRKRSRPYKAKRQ
Method in brief: as §1

[4] = target: EIF3F (UniProt O00303)
Sequence of EIF3F (O00303 whole entry): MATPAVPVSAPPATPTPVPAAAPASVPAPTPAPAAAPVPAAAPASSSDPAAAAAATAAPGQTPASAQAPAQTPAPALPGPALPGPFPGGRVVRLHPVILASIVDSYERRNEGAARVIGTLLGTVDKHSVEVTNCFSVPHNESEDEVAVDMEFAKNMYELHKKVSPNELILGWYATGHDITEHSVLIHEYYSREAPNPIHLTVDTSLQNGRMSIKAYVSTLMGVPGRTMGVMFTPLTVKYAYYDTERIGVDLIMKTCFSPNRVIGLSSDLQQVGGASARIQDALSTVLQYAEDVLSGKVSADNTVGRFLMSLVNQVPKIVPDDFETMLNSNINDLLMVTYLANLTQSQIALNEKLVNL
Method in brief: as §1

[5] = target: EIF3H (UniProt O15372)
Sequence of EIF3H (O15372 whole entry): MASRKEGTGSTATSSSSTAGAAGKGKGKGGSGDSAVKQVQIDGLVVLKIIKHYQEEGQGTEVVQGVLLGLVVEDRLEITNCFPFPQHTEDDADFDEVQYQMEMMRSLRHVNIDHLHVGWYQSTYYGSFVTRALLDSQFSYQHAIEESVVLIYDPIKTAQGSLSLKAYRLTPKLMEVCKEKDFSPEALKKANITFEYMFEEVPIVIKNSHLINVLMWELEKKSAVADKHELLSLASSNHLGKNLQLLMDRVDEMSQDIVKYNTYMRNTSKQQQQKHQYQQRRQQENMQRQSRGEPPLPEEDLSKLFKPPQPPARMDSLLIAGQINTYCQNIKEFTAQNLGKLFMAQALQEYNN
Method in brief: as §1

[6] = target: T3, FAM105A (UniProt Q9NUU6)
T3 sequence (whole entry): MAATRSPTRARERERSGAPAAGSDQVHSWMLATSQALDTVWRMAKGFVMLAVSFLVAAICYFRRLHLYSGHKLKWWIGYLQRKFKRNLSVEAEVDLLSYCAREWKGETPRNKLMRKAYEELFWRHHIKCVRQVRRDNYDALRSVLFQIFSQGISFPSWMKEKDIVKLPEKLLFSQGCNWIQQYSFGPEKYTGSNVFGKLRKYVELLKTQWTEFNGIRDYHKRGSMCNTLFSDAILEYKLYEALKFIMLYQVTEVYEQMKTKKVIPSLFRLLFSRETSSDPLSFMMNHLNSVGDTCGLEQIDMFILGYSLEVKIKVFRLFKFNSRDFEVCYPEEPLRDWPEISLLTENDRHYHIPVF
Method in brief: as §1

[7] = target: OTUB1 (UniProt Q96FW1)
Sequence of OTUB1 (Q96FW1 whole entry): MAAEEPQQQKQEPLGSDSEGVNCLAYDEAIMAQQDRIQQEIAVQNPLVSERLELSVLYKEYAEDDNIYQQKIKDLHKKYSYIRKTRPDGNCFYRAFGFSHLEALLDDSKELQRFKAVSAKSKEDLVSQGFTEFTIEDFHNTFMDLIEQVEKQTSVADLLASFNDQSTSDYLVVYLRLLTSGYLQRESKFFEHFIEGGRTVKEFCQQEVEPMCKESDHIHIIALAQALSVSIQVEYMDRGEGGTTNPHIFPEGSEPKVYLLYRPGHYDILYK
Method in brief: as §1

[8] = target: T4, OTUD4 (UniProt Q01804)
T4 sequence (whole entry): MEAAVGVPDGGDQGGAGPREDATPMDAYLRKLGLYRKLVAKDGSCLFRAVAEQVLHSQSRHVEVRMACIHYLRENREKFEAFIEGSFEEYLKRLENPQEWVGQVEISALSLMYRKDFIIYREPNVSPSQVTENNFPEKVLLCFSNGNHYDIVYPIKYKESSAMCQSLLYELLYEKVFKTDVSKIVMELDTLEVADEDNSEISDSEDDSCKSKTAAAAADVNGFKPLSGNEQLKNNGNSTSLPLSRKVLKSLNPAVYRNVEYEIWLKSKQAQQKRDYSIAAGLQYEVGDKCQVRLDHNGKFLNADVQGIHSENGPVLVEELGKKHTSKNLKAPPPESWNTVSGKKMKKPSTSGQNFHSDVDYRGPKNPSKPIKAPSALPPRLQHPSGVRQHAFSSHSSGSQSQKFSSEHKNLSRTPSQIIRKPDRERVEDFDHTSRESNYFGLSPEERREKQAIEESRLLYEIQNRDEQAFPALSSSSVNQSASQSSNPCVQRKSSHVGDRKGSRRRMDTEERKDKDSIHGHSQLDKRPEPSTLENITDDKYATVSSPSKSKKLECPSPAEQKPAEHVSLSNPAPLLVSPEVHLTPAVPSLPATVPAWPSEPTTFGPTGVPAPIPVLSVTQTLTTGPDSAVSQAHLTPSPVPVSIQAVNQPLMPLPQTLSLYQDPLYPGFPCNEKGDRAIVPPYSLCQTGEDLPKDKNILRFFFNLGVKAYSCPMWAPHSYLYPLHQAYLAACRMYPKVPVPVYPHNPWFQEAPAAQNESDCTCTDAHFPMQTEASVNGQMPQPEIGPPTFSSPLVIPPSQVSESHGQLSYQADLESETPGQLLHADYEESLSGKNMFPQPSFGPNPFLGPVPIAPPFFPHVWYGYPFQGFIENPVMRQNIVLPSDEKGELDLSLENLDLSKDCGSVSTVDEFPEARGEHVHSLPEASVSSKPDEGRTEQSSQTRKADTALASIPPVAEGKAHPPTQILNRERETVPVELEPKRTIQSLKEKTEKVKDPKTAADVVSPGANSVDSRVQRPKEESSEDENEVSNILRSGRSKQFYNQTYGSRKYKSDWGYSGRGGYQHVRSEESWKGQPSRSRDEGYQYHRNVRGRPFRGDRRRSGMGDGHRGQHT
Method in brief: as §1

[9] = target: T5, OTUD5 (UniProt Q96G74)
T5 sequence (whole entry): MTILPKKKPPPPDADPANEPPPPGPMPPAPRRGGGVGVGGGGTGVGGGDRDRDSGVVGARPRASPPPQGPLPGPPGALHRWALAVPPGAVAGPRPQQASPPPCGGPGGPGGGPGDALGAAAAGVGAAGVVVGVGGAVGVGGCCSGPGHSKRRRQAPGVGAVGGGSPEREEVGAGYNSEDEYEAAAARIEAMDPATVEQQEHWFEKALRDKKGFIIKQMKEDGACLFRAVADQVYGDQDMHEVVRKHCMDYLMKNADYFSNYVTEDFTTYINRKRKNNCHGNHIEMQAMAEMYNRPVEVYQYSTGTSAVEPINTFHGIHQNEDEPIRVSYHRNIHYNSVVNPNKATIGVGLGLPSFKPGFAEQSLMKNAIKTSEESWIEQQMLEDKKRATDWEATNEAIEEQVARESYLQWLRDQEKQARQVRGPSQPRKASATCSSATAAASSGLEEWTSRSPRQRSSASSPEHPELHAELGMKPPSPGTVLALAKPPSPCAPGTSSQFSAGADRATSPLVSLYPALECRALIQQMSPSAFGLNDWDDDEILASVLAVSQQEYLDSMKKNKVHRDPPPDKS
Method in brief: as §1

Measured: log2 ratio of Biotin-Ahx-Ub-VS probe labelling

O=C(CCl)N1CCOC(c2cccc(F)c2)C1 (centres undefined)
inactive: [1] -0.261 | [4] -0.0524 | [5] 0.265 | [6] -0.167 | [7] -0.175 | [8] -0.803 | [9] -0.491
active: [2] -2.59 | [3] -1.09
